Screen size: about 340,000 compounds; about 3,300 (0.97%) were called active. Only a selection was taken, and actives are over-represented in it overall. Unmarked numbers belong to inactive results.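 How the source made its calls: active means maximum activity change below -70%; inconclusive means maximum activity change from -70% to -50%; inactive means maximum activity change above -50%.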
On the % scale 0 is the no-effect control and ±100 the full control effect.

This assay has as its system Potassium voltage-gated channel subfamily H member 2, brain isoform KCNH2 3.1 (human). The assay is described as follows: qHTS for Inhibitors of KCHN2 3.1: Mutant qHTS. As to conditions: U2OS KCNH2 3.1, thallium flux FluxOr; stronger effect = lower value. An outline of the steps:
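Normalized rate constant (relative to positive and negative DMSO controls) derived from a 2 min kinetic fluorescence read after stimulation; U2OS cells expressing the 3.1 isoform via virus at 1.77 x 10^8 /mL.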
In general terms: qHTS replaces the single test concentration by a dilution series.
With `Cc1ccc2nc(-c3ccc(NC(=O)c4cccnc4)cc3)oc2c1`, the activity change was -11.7%.
Regarding `Cc1cccc(-n2cc(CN3CCN(C(=O)c4ncn[nH]4)CC3)c(-c3cccc(F)c3)n2)c1`, the activity change was 0.932%.
As to `Cc1cccc(C(=O)OCC(=O)Nc2sccc2C(N)=O)c1C`, the activity change was 0.26%.
As for `O=S(=O)(c1cccs1)N1CCN(Cc2ccccc2)CC1`, the activity change was -4.85%.
For `C=CCn1c(SCC(=O)NC)nnc1C12CC3CC(CC(C3)C1)C2`, the activity change is -75% (active).
On to `c1ccc(CNCc2ccc(CNCc3ccccc3)cc2)cc1`, for which the activity change is 1.02%.
The value for `CCC1CCC2(CC1)NC(=O)N(CC(=O)Nc1ccc(OC)cc1)C2=O` (stereo not given) was 10.2%; that for `CCCCCCNC(=O)O[C@]12C[C@@H](C(=O)OC)[C@@H](C(=O)OC)C[C@@]1(O)CN(S(=O)(=O)c1ccc(C)cc1)C2` was -9.12%.
In the case of `Cc1cc2cc3n(c2nn1)N=C(Cl)CC3`, the activity change is -0.335%.
The same measure for `Cc1cn([C@H]2C[C@H](O)[C@@H](CNC(=O)[C@H](N)Cc3cccnc3)O2)c(=O)[nH]c1=O`: 0.448%; for `C[C@H]1CN([C@@H](C)CO)C(=O)c2cc(C3=CCCCC3)cnc2O[C@@H]1CN(C)C(=O)Cc1ccccc1`: -6.94%; for `C[C@H]1CN(c2ccc(Br)cc2)C(=O)[C@@H]1CC(=O)Nc1ccc(Br)cc1`: 0.444%.
For `COc1cc(C2C(C#N)=C(N)Oc3n[nH]c(-c4ccccn4)c32)cc(OC)c1OC` (stereo not given), the activity change is -3.63%.
On to `Cn1c(SCC(=O)N2CCOCC2)nnc1-c1ccc(NC(=O)c2ccccc2F)cc1`, for which the activity change was 7.57%.
Turning to `COc1ccccc1C(c1nnnn1C(C)(C)C)N1CCN(Cc2ccccc2)CC1` (stereo not given), the activity change is 5%.
The same measure for `CN(Cc1c(F)cccc1Cl)C(=O)COC(=O)Cn1cnc2ccccc2c1=O`: 2.53%.
In the case of `COc1cc2ccc(C(C)=O)c(O)c2cc1OC`, the activity change is 5.97%.
Turning to `O=C(CCCN1C(=O)C2C3C=CC(C3)C2C1=O)N1CCN(c2ccccc2)CC1` (stereo not given), the activity change is 7.28%.
Turning to `O[C@H]1C[C@H](c2ccc(Cl)cc2)N(Cc2cccs2)C[C@@H]1n1cc(C2CC2)nn1`, the activity change is 8.43%.
Regarding `COc1ccc(NC(=O)CN(C)C(=O)c2cc(C)oc2C)cc1`, the activity change was -19.2%.
With `CSc1ncnc2c1ncn2CCCNCc1cccs1`, the activity change was 3.07%.
For `Cn1cc(CN2CCC(C(O)CCc3ccccc3)CC2)c(-c2ccccc2F)n1` (stereo not given), the activity change was -8.61%.
The same measure for `CCOC(=O)Cn1c(=O)n(Cc2ccc(OC)cc2)c(=O)c2cccnc21`: -6.36%; for `O=C(CN1CCCCC1)Nc1ccccc1C(=O)NC1CC1`: -2.8%.
Consider `Cc1cc(S(=O)(=O)NC2CCCC2)ccc1-n1cnnn1`, for which the activity change was -70.6% (active).
`CCOc1ccc(N(C)Cc2cc(=O)oc3ccc(OC)cc23)cc1`: the activity change is -0.899%.
The value for `Cc1ccc2c(c1)N(S(=O)(=O)c1cc(-c3cc(C)no3)ccc1C)CCO2` was -82.2% (active); that for `Cc1ccc([C@H]2C[C@H](O)[C@@H](n3cc(COC(=O)c4ccccc4)nn3)CN2C(=O)C2CCCCC2)cc1` was -7.68%.
With `C[C@H]1CCC(=O)N([C@H](CSc2ccccc2)Cc2ccccc2)CC1`, the activity change was 2.57%.
The same measure for `O=C(c1ccc(OC2CCN(Cc3ccccn3)CC2)cc1)N1CCCCCC1`: 10%; for `O=C(COc1ccc2ccc(=O)oc2c1)NCC(O)c1ccccc1` (stereo not given): -87.9% (active); for `COc1cccc(CNCCc2c[nH]c3ccccc23)c1OCc1ccccc1F`: -1.51%.
Consider `CCOC(=O)C1(CCOc2ccccc2)CCN(Cc2cc(OC)cc(OC)c2)CC1`, for which the activity change was -108% (active).
Turning to `Cc1cc(=O)oc2cc(NC(=O)C3CC(=O)N(Cc4ccccc4)C3)ccc12` (stereo not given), the activity change was -71% (active).
As to `Cc1ccc(S(=O)(=O)NN=C2CC(C)(C)CC(=O)C2(C)C)cc1`, the activity change is -9.11%.
Consider `Cc1ccc(-c2ccc(CN3C(C)C(=O)N(Cc4cn(CCC5OCCCO5)nn4)CCS3(=O)=O)cc2)cc1` (stereo not given), for which the activity change is -4.85%.
The value for `C#CCN(C[C@@H]1[C@@H](OC(=O)NC2CC2)[C@@H](OC(=O)NC2CC2)Cn2c(=O)ccc(=O)n21)S(=O)(=O)c1ccc(C)cc1` was 0.102%.
The value for `COc1cccc(OC)c1C(=O)N1CCN(Cc2ccccc2F)CC1` was -6.56%.
Consider `COc1cccc(CC2(CO)CCCN(Cc3ccc(OC(F)F)cc3)C2)c1` (stereo not given), for which the activity change was -90.5% (active).
Take `Cc1ccc(S(=O)(=O)N2C[C@H]3C(=O)C[C@@H](c4cccc5ccccc45)N(S(=O)(=O)c4ccc(C)cc4)[C@H]3C[C@H]2c2ccc(Cl)cc2)cc1`: the activity change is 5.42%.
For the molecule `CCOC(=O)c1c(NC(=S)SC)sc(C(=O)N2CCc3ccccc3C2)c1C`, the activity change was -4.73%.
As to `CSc1ncc(C(=O)Nc2ccc(C)cc2C)c(C)n1`, the activity change was -183% (active).
As to `Cc1nc(N2CCN(c3ccccn3)CC2)c2c(C)c(C(=O)Nc3ccc(F)cc3)sc2n1`, the activity change is -101% (active).
With `CC(C)C1C2=C(CC(C)(C)CC2=O)ON1c1ccccc1` (stereo not given), the activity change is -4.1%.
`O=C(N=C1SC2CS(=O)(=O)CC2N1Cc1ccccc1)c1ccccc1` (stereo not given): the activity change is -10.6%.
For `Cc1ccc(NC(=O)COC(=O)CN2CCSC2=O)cc1F`, the activity change is -8.22%.
Regarding `O=C(C[C@H]1C[C@H]2c3cc(NS(=O)(=O)c4ccc(F)cc4)ccc3O[C@H]2[C@H](CO)O1)NCc1cc(F)ccc1F`, the activity change was -4.51%.
In the case of `CCN(C(=O)COC(=O)CCOc1cccc(C)c1)c1c(N)n(Cc2ccccc2)c(=O)[nH]c1=O`, the activity change was 11.4%.
Consider `CCOC(=O)N1CCN(C(=O)C2CCN(S(=O)(=O)c3cc(Cl)ccc3OCC)CC2)CC1`, for which the activity change is -0.753%.
For `O=C(NC1CCN(Cc2ccccc2)CC1)c1ccc(Oc2cc(Cl)cc(Cl)c2)o1`, the activity change was -84.5% (active).
With `COc1ccc(S(=O)(=O)N2CCCCC2)cc1NC(=O)COc1ccccc1`, the activity change was -11.6%.
Take `CC1=C(C(=O)OC2CCCCC2)C(c2ccccc2F)NC(=O)N1` (stereo not given): the activity change was 8.03%.
The value for `NC(=S)NN=Cc1ccc(OC(=O)COc2cc(Cl)c(Cl)cc2Cl)cn1` was -0.923%; that for `CCCCN1C(N)=NC[C@@H]1Cc1ccccc1` was 12.8%; that for `COC(=O)[C@H](Cc1ccccc1)NC(=O)[C@@H]1C[C@H]1[C@@H](NC(=O)OCc1ccccc1)c1ccccc1` was -95.1% (active).
As for `CC(C)C1CCN(C(=O)C2CCC(=O)N(C3CCCCCC3)C2)CC1` (stereo not given), the activity change was -5.43%.
The value for `CCN(CC)C(=O)C(C)N1c2cccc3cccc(c23)S1(=O)=O` (stereo not given) was -7.96%.
With `COc1cccc(NC(=O)N(C)C[C@@H]2Oc3ncc(Br)cc3C(=O)N([C@@H](C)CO)C[C@H]2C)c1`, the activity change is -4.03%.
For `O=C(COC(=O)c1ccc(F)cc1)Nc1ccc2c(c1)OCO2`, the activity change was -1.18%.
The same measure for `COc1ccccc1C(=O)NC(=S)Nc1ccc(N2CCOCC2)cc1`: 6.65%; for `CNC(=O)NC(=O)C(C)N1CCN(C/C=C/c2ccccc2)CC1` (stereo not given): -32.3%.
In the case of `O=C(Nc1nonc1-c1ccc(Cl)cc1)c1ccco1`, the activity change was -7.1%.
`COc1ccc(CN2C(=O)C(CC(=O)NCCCCc3ccccc3)CC(C(=O)N3CCOCC3)=C2C)cc1` (stereo not given): the activity change is -14.3%.
The same measure for `Cc1noc(C)c1COc1cccc(C(=O)Nc2cccnc2)c1`: 5.81%; for `CCOC(=O)N1CCN(Cc2nc3cc(NC(C)=O)ccc3n2C)CC1`: 8.13%.
The value for `Cc1ccnc(SC2CC(=O)N(c3ccccc3)C2=O)n1` (stereo not given) was 1.28%.
Turning to `Cc1cccc(C(=O)NC2CCN(CC(=O)Nc3cccc(Cl)c3)CC2)c1`, the activity change is -1.48%.
The value for `CCOC(=O)CSc1nc(N2CCOCC2)c2c(c1C#N)CC(C(C)C)OC2` (stereo not given) was 9.26%; that for `COC(=O)c1ccc(CN2CCN(CCCc3ccccc3)C(CCO)C2)cc1` (stereo not given) was -48.5%.
`C[C@H](NC(=O)c1nc[nH]c1C(=O)NCC(=O)OC(C)(C)C)C(=O)OCc1ccccc1`: the activity change was -109% (active).
The same measure for `CC1(C)OC(=O)C2=C(CC(c3ccccc3)OC2CCc2ccccc2)O1` (stereo not given): -4.16%; for `Cc1nc(N2CCC(C)CC2)c2c(C)c(C(=O)Nc3cc(F)ccc3C)sc2n1`: -5.3%; for `COc1cc(NC(=O)C2=C(C)OCCS2)c(Cl)cc1C(=O)NCCCN1CCCC(C)C1` (stereo not given): -7.47%.
Take `Cc1ccc(C(=O)NNc2ncnc3ccccc23)cc1`: the activity change was -135% (active).
Take `C=CCOc1ccccc1CNn1c(C)n[nH]c1=S`: the activity change was 3.24%.
In the case of `O=C(Nc1ccc(S(=O)(=O)N2CCCCCC2)cc1)c1c(F)cccc1F`, the activity change is -17.5%.
For the molecule `O=C(NCCN1CCOCC1)c1cccc(S(=O)(=O)Nc2ccc(F)cc2)c1`, the activity change is -9.37%.
For the molecule `COc1ccc(/C=C2\SC(=S)N(CCC(=O)N3CCOCC3)C2=O)cc1OC`, the activity change was -2.83%.
The same measure for `CC(C)[C@H](NC(=O)c1ccccc1F)C(=O)Nc1cccc(S(=O)(=O)N2CCOCC2)c1`: 9.74%; for `CN1OC[C@@H]2CN(S(=O)(=O)c3cccc(C(F)(F)F)c3)[C@H](c3ccc(-c4cc5ccccc5o4)cc3)C[C@@H]21`: -6.35%; for `COc1ccc(CN2CCC(c3nc4ccc(Cl)cc4[nH]3)CC2)cc1`: -98.1% (active).
For `Cc1ccc(OS(=O)Nc2cccc3nccnc23)cc1` (stereo not given), the activity change was -73.2% (active).
`CCOc1ccc(NC(=O)N2CCN(CC)CC2)cc1`: the activity change is 10.1%.
With `COCCn1c(SCC(=O)Nc2ccc(F)cc2F)nc2c(c1=O)SCC2`, the activity change is -5.38%.
On to `CCCNC(=O)c1ccc(N2CCC3(CC2)CC(c2cccc(Br)c2)=NO3)c(NC(=O)c2ccco2)c1`, for which the activity change was -83.4% (active).

Values taken from PubChem BioAssay AID720553 (National Center for Advancing Translational Sciences (NCATS), 2013).
